Algae TAG accum: inducers of TAG accumulation in Chlamydomonas, primary screen, qHTS, Chlamydomonas reinhardtii. Nile Red fluorescence, 72 h. hit rate 0.84% among 44,000. calls only at 10 µM (by protocol). AID 1159537, 2015; call rule not given here;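 also: hits raise Nile Red signal meaning more stored TAG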
Starred values were filed as active, the others as inactive; i = inactive; + = active, no number. Shown is part of a subset that was picked to be rich in hits.

SMILES	Algae TAG accum
Cc1ccc2nc(SCc3ccccc3)c(C=O)c(=O)n2c1	+
CCOc1ccccc1CN1CCC(C(=O)N[C@H](C)c2ccccc2)CC1	i
Cc1cc(C)c(S(=O)(=O)N2CCN(c3ccccc3)CC2)cc1Br	i
Cc1ccc(C(=O)Nc2ccc(I)cc2C)cc1C	i
CSc1ccc(C2C(C#N)=C(N)Oc3n[nH]c(C(C)(C)C)c32)cc1 (stereo unspecified)	i
c1ccc(CN2CCC(N3CCN(C4CC5CCC4C5)CC3)CC2)cc1 (stereo unspecified)	+
O=C(Nc1ccc(F)cc1)c1cccc(Cl)c1Cl	i
OCCN1CCN(C2C3CC4CC(C3)CC2C4)CC1 (stereo unspecified)	+
CCCCC(NS(=O)(=O)c1ccc(F)cc1)C(=O)O (stereo unspecified)	i
OCCN1CCN(C2CCCCCCC2)CC1	i
CCOc1ccccc1OCCCN1CCCC(C)C1 (stereo unspecified)	i
CC(=O)Nc1ccc(S(=O)(=O)NCc2cccs2)cc1	i
CC(=O)Nc1nnc(SCC(=O)N2CCCCC2)s1	i
Cc1cc(C)c(OCCN2CCOCC2)c(C)c1	i

Screening data as filed in PubChem BioAssay.
